tim23-1 inh: growth inhibitors of tim23-1 mutant yeast | 1.3% of 330,000 active | S. cerevisiae tim23-1 growth, BacTiter-Glo luminescence, 24 h | inhibition, % at 20 µM;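 active = growth inhibition of the mutant yeast at or above 50%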;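 note: temperature-sensitive mutant grown at 25 °C; plate controls were DMSO-treated mutant yeast for no effect and medium wells lacking yeast for full effect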
TIM10 inh: growth inhibitors of TIM10 yeast strain; S. cerevisiae TIM10 strain growth, BacTiter-Glo luminescence, 24 h; inhibition, % at 10 µM; 1.4% of 330,000 active; AID 463195;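 active = inhibition of 40% or more at the single tested concentration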;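 note: wild-type TIM10 isogenic control strain grown at permissive 25 °C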
tim10-1 inh: inhibits growth of tim10-1 mutant yeast | S. cerevisiae tim10-1 ts strain growth, BacTiter-Glo, 24 h | inhibition, % at 20 µM | 2.2% of 330,000 active | AID 463190;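 active = inhibition of at least 40%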;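 note: mutant grown at 25 °C; 0% = DMSO wells with yeast and 100% = wells holding no yeast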
NALP1 inh: inhibitors of NALP1 inflammasome in yeast. S. cerevisiae NALP1/ASC/caspase-1 growth, X-gal OD620, 72 h. inhibition, % at 10 µM. 0.61% of 280,000 active. AID 2071; in the data active = inhibition mostly above about 24%, no sharp cut-off; inactive = mostly below about 32%
NLRP3 yeast inh: inhibitors of NALP3 inflammasome in yeast; Yeast reconstituted NLRP3/ASC/caspase-1, beta-gal luminescence, 24 h; inhibition, % at 10 µM; 0.39% of 330,000 active;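 active = inhibition of 50% or more; inactive = inhibition below 50%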;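 note: plate controls were induced DMSO wells for no effect and uninduced yeast grown without galactose for full effect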
tim23-1 conf: confirmation of tim23-1 mutant yeast growth inhibitors. inhibition, % at 20 µM. shares compounds with tim23-1 inh. S. cerevisiae tim23-1 growth, BacTiter-Glo luminescence, 24 h. 83% of 4,400 active;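 active = inhibition above about 39% in either of two replicate wells at 20 µM, limit read from the data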;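 note: temperature-sensitive tim23-1 mutant grown at 25 °C; 0% = DMSO wells with yeast and 100% = medium wells without yeast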
Starred values were filed as active, the others as inactive; nt = no result shown. Hits are enriched below; roughly 4% of the tested compounds scored in any of these assays.

SMILES	tim23-1 inh	TIM10 inh	tim10-1 inh	NALP1 inh	NLRP3 yeast inh	tim23-1 conf
COc1cccc(NC(=O)COC(=O)CC2CC3CCC2C3)c1 (stereo not drawn)	55.7*	30.9	-3.2	nt	7.1	41.0*
O=C(Nc1cccc(Cl)c1)c1cccc(Oc2ccc([N+](=O)[O-])cc2Cl)c1	-5.4	9.7	23.1	15.5	30.8	nt
CC(=O)Oc1ccc2occ(C(=O)c3ccccc3)c2c1	16.6	-9.6	-20.3	nt	43.6	nt
CC1CCCN(c2ccc3nncn3n2)C1 (stereo not drawn)	7.1	10.3	-4.1	11.0	11.0	nt
O=C(COC(=O)c1n[nH]c2ccccc12)c1cccc(Br)c1	50.4*	13.3	29.8	1.5	-5.4	39.7*
Cc1cc2[nH]c(=O)c(=O)[nH]c2cc1S(=O)(=O)Nc1cccc(F)c1	10.1	14.6	-4.0	15.0	-1.0	nt
COc1cc(/C=C/C(=O)OCC(=O)c2ccc(OC(F)F)cc2)ccc1O	64.7*	10.3	-9.0	nt	17.7	54.4*
O=C(CCl)Nc1cn(-c2ccccc2)nc1-c1ccc(F)cc1	60.6*	11.6	27.6	6.9	30.3	31.6
O=C(NCc1ccon1)C1CCC(=O)N(CCc2cccc(F)c2)C1 (stereo not drawn)	-5.7	-4.1	10.8	32.2	8.2	nt
COc1ccc(C(=O)N(C)Cc2ccc(C)o2)cc1OC1CCN(C(C)=O)CC1	1.0	4.9	12.1	16.4	-2.4	nt
Cc1cccc(NC(=O)CNC(=O)Cc2ccc(S(=O)(=O)N3CCOCC3)s2)c1C	7.5	8.7	-5.3	nt	-10.6	nt
CS(=O)(=O)N1CCN(c2nnc(-c3ccccc3)c3ccccc23)CC1	-59.3	-15.8	4.0	10.1	-3.3	nt
O=S(=O)(N/N=C\C=C\c1ccccc1)c1ccc(Br)cc1	56.3*	17.6	33.7	-2.8	5.9	42.4*
O=C(Nc1cccc2cccnc12)C1CCCC1	21.3	-13.2	8.8	9.9	-22.4	nt
COc1cc(Br)c(/C=C/c2ccc3cccc(O)c3n2)cc1OC	6.3	12.1	26.4	-8.5	-0.5	nt
Cc1ccc(OCc2nc(-c3cccs3)no2)c([N+](=O)[O-])c1	17.6	15.7	23.8	-2.8	36.6	nt
COc1ccc(C(=S)N2CCN(c3ccccc3C)CC2)cc1	51.1*	32.4	28.2	-3.6	5.9	39.9*
Cc1onc(-c2c(F)cccc2Cl)c1C(=O)N1CCCC1	7.4	4.2	-4.2	nt	12.8	nt
O=C(NCCN1C(=O)S/C(=C\c2cccc(Cl)c2Cl)C1=O)C1=COCCO1	54.8*	-106.1	24.8	20.4	9.1	35.3
Cc1ccc2[nH]cc(C(=O)CCl)c2c1	58.0*	35.6	12.9	20.2	6.4	65.7*
COC(=O)N/N=C/c1ccc(-c2cc(Cl)cc(Cl)c2)o1	57.5*	34.5	33.9	33.2	21.9	62.2*
CCn1cc(Br)c(C(=O)Nc2ccc(F)c(Cl)c2)n1	53.5*	26.9	28.0	10.0	-3.2	44.5*
COc1cc(CN2CCN(c3cccc(C)c3C)CC2)cc(Br)c1O	55.1*	21.3	25.6	21.9	18.3	45.0*
CCN(CC)S(=O)(=O)c1ccc(NC(=O)CSc2nnc(-c3cccc(OC)c3)n2C)cc1	-10.5	3.6	10.4	-17.2	14.8	nt
CC1=NN(c2ccccc2)C(=O)/C1=C/c1cccs1	56.9*	20.9	7.1	28.6	-12.0	52.1*
SMILES	tim23-1 inh	TIM10 inh	tim10-1 inh	NALP1 inh	NLRP3 yeast inh	tim23-1 conf
Cc1ccc(Cn2c(C3CCCN3c3nc(C)cs3)nc3cc(C(F)(F)F)ccc32)cc1 (stereo not drawn)	27.3	21.3	24.5	5.2	-6.4	nt
CN(CC(=O)Nc1ccc(F)cc1)C(=O)CN1C(=O)c2ccccc2C1=O	8.4	-2.2	-0.8	nt	-8.9	nt
CCCCN1C(=O)C(=O)c2cc(Cl)ccc21	58.7*	25.5	18.4	nt	9.0	55.2*
Cc1ccc(S(=O)(=O)N2C[C@@H]3[C@H]4CC[C@H](C4)[C@@H]3[C@@H](C)[C@@H]2c2ccn([Si](C(C)C)(C(C)C)C(C)C)c2)cc1	24.3	-6.2	11.4	nt	nt	nt
O=C(CNc1cccc2ccccc12)N/N=C/c1ccc[nH]1	-5.1	7.2	-13.2	6.4	1.3	nt
CC(C)CNC(=O)COC(=O)c1ccc2c(c1)C(=O)N(Cc1ccco1)C2=O	1.5	-3.4	0.6	3.5	25.1	nt
CSc1ccccc1NC(=S)N/N=C/c1cccn1Cc1cccc(C)c1	15.8	37.2	38.1	2.1	14.5	nt
CC1(C)CC2CC(C)(CN2C(=O)c2cc(-c3ccc(O)cc3)on2)C1 (stereo not drawn)	52.7*	-6.4	-36.1	2.5	12.0	48.0*
Cc1ccc(CN(C)C(=O)C2CCC(=O)N(CCc3ccccc3)C2)o1 (stereo not drawn)	2.3	10.2	3.0	6.9	12.2	nt
COc1ccc(C(=O)CC(=O)c2ccccc2O)cc1	50.3*	6.6	3.6	15.2	30.2	52.5*
COc1ccc(NC(=O)CN2C(=O)COc3ccccc32)cc1OC	5.3	-8.4	8.7	0.7	26.0	nt
CC1=Nc2cc(C(=O)N3CCCC3)ccc2Sc2ccc(C)cc21	-2.2	-1.6	10.6	-1.2	16.4	nt
O=S1(=O)N[C@@H](Cc2ccccc2)COc2cc(Br)ccc21	69.9*	2.6	26.2	nt	nt	42.2*
Cc1[nH]n(-c2nc(-c3cccc([N+](=O)[O-])c3)cs2)c(=O)c1C	25.5	16.4	20.1	29.5	0.7	nt
O=C(OCC(=O)C12CC3CC(CC(C3)C1)C2)c1ccc(O)cc1	63.3*	-3.1	-6.0	nt	19.9	60.8*
O=C(Nc1scc(-c2ccccc2)c1C(=O)O)c1ccccc1F	57.6*	28.9	17.7	-4.7	28.9	54.3*
CC1CCCCC1NC(=O)CN1C(=O)c2ccccc2S1(=O)=O (stereo not drawn)	8.9	8.5	0.2	5.7	14.9	nt
CC(CCCCCCCCC(=O)O)N(CCO)C(=O)OC(C)(C)C (stereo not drawn)	8.3	1.2	-5.4	nt	-2.4	nt
O=[N+]([O-])c1cccc(/C=N/n2c(C3CCCCC3)n[nH]c2=S)c1	26.2	15.8	26.0	18.1	28.9	nt
CN(C(=O)COC(=O)c1cc2ccccc2cc1O)C1CCCCC1	55.3*	30.4	19.4	nt	23.8	48.6*
CCn1cc(Br)c(C(=O)Nc2ccc(Cl)cc2Cl)n1	94.5*	20.4	39.2	-10.2	19.2	37.7
Cc1ccc2nc(NC(=O)COC(=O)c3cccnc3)sc2c1	53.0*	31.1	-15.0	nt	13.8	60.1*
O=C1COC(c2ccccc2)=CN1Cc1ccccc1	7.8	1.9	-3.3	nt	8.7	nt
COc1ccc(OC)c(-c2csc(NC(=O)Cc3ccccc3F)n2)c1	51.0*	12.7	14.7	21.1	11.3	46.4*
CC(C)(C)NC(=O)C12CCC(C)(c3nc4ccccc4nc31)C2(C)C (stereo not drawn)	52.6*	38.3	39.3	-5.5	13.8	37.2
CCCN1CCN(C(=O)c2cccc3c2C(=O)N(CCOC)C3)CC1	95.9*	-4.0	2.6	16.2	11.9	14.0
Cc1ccc(S(=O)(=O)N2C(=O)[C@@H]3Cc4ccccc4CN3C2=O)cc1	51.4*	13.7	23.3	2.6	11.6	41.3*
